Measurements: PubChem BioAssay (NCATS)
Records with an inconclusive call do not appear. Activity calls are given as the source filed them. Unless noted, the call rests on the fitted dose curve; in most records, active means well fitted curve in the direction sought with a large enough effect; inconclusive means small, poorly fitted or top-dose-only effect, or another doubt; inactive means no such curve, though single readings can be large; an effect the other way counts as inactive or inconclusive.

Experiments:
[1] = molecular target: Glucocorticoid receptor (Homo sapiens) (UniProt P04150); assay: qHTS assay for small molecule agonists of glucocorticoid receptor signaling (AID 588532; active means well fitted curve in the direction sought with a large enough effect in the signal ratio, with a control signal flat; the % refers to the signal ratio;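 further: 100% = dexamethasone at 0.1 µM and 0% = DMSO only wells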); conditions: HeLa MMTV-bla, beta-lactamase ratio, agonist, 18 h; activation: stronger effect = higher value, percent of dexamethasone control, DMSO zero
Glucocorticoid receptor (Homo sapiens), sequence (P04150 whole entry, looked up): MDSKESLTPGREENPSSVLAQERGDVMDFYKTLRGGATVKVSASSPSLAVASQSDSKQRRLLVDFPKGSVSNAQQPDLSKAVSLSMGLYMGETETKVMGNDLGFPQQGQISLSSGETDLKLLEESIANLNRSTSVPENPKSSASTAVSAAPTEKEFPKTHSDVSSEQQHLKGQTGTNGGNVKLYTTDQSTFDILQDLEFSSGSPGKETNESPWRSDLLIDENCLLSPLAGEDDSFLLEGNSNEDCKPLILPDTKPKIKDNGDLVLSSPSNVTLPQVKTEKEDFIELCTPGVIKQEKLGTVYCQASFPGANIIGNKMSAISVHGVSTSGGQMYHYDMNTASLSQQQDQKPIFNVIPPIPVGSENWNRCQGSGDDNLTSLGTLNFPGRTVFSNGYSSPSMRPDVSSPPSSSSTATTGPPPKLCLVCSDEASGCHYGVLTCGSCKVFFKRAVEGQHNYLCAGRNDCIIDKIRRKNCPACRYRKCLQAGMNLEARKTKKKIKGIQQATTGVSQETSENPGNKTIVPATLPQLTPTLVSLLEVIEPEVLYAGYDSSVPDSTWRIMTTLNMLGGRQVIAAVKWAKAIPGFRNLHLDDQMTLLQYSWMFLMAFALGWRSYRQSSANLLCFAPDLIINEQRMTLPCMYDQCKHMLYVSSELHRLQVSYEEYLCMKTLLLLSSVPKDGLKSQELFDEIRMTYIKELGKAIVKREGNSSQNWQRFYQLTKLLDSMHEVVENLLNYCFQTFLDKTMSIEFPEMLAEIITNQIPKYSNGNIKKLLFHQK
Outline: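 Using MMTV-bla HeLa cells in medium with 1% stripped FBS and 25 mM HEPES, compounds were titrated and incubated overnight-length (18 h). Beta-lactamase cleavage of CCF4 was quantified by dual-emission fluorescence.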

[2] = molecular target: Thyroid hormone receptor beta (Homo sapiens) (UniProt P10828); assay: qHTS assay for small molecule agonists of thyroid hormone receptor beta signaling (AID 588545; calls by dose curve;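 further: 0% = DMSO only and 100% = 10 nM T3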)
Thyroid hormone receptor beta (Homo sapiens), sequence (P10828 whole entry, looked up): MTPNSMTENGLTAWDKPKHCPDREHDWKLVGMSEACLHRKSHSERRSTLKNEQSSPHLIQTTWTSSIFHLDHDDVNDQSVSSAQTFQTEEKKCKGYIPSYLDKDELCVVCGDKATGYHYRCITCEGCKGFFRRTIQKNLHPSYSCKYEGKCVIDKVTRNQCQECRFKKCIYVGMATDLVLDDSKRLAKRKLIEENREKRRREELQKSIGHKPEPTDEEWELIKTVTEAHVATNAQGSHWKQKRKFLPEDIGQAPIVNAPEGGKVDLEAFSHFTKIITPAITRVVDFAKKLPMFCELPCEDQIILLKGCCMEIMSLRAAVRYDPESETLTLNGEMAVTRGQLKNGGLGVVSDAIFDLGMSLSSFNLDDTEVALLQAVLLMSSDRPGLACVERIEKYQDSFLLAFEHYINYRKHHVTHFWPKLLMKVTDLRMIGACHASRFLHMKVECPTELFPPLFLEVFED
Outline: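 Efficacy and EC50 values derive from Hill fits of qHTS titration data, normalized to 10 nM T3 and DMSO-only wells. HEK 293 reporter cells were stimulated for 18 hrs at 37 C, with beta-lactamase activity measured by CCF4 fluorescence.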

[3] = molecular target: Thyroid hormone receptor beta (Homo sapiens) (UniProt P10828); assay: qHTS assay for small molecule antagonists of thyroid hormone receptor beta signaling (AID 588547; active means well fitted inhibition curve with a large enough effect in the signal ratio, with a control signal flat, not every such curve was filed as active; the % refers to the signal ratio; further: potency means the concentration at half of the fitted maximal effect); conditions: TR-UAS-bla HEK293, beta-lactamase ratio, antagonist mode, 18 h
Outline: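 Inhibition of T3-driven (0.4nM final) beta-lactamase reporter activity was measured over 0.59 nM to 92 uM compound after 18 h at 37 C. The cells were GripTite HEK293 TR-UAS-bla in charcoal/dextran-stripped serum, with CCF4 ratio read-out and IC50 from Hill fits.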

[4] = qHTS assay for small molecule activators of the nuclear factor-kappa B (NF-kB) signaling pathway (AID 651749; active means well fitted activation curve with a large enough effect in the signal ratio; the % refers to the signal ratio; further: series mostly up to about 77 µM; % of control where 0% means no effect); conditions: NF-kB-bla ME-180 cells, beta-lactamase FRET ratio, 16 h; activation: stronger effect = higher value
Outline: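 Activation measured after 16 hr compound treatment at 37C, 5% CO2, of 2,000 ME-180 cells/well stably expressing an NF-kB response element–driven beta-lactamase reporter, via FRET-disruption fluorescence.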

[5] = qHTS assay for environmental chemicals that activate the Aryl hydrocarbon Receptor (AhR) signaling pathway (AID 651777); conditions: 1A2-DRE human hepatoma cells, luciferase, 24 h; activation: stronger effect = higher value; further: % of control where 0% means no effect; nearly all actives have a fitted effect of over 15% in size
Outline: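 Luminescence read-out: One-Glo added for 30 min at RT after 24 hr compound treatment (37 C, 5% CO2) of human hepatoma cells expressing a DRE/CYP1A2 promoter–luciferase reporter; increased signal indicates AhR activation.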

[6] = molecular target: Peroxisome proliferator-activated receptor alpha (Homo sapiens) (UniProt Q07869); assay: qHTS assay for small molecule agonists of the peroxisome proliferator-activated receptor alpha (PPARalpha) signaling pathway (AID 651778); conditions: PathHunter PPARalpha complementation, chemiluminescence, 6 h; max response: stronger effect = higher value; further: potency means the concentration at half of the fitted maximal effect; on max response: % of control where 0% means no effect
Peroxisome proliferator-activated receptor alpha (Homo sapiens), sequence (Q07869 whole entry, looked up): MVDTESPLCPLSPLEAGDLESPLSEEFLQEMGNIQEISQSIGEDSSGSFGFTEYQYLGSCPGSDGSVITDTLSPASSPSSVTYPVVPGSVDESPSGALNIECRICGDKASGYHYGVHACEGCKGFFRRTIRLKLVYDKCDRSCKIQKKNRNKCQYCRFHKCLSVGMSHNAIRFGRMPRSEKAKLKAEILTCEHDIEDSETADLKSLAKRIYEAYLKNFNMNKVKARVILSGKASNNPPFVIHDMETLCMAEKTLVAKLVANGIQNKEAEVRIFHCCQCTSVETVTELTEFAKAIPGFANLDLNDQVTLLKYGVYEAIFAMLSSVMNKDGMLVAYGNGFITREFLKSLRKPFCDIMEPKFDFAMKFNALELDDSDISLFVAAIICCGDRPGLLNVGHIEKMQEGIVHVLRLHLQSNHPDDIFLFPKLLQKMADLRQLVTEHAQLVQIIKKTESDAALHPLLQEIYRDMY
Outline: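 Chemiluminescence from complemented enzyme reported PPARalpha activation in cells after 6 hr of compound treatment at 37 C. The detection reagent was incubated for 60 min at room temperature, and compounds were scored as agonists.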

[7] = qHTS assay for small molecule agonists of the antioxidant response element (ARE) signaling pathway measured by Nrf2-dependant transcriptional activity - cell viability counter screen (AID 720653; active means well fitted curve in the direction sought with a large enough effect in the repeat runs; an effect the other way counts as inactive or inconclusive; further: on the % scale 0 is the no-effect control and ±100 the full control effect); conditions: ARE-bla HepG2 viability, CellTiter-Glo ATP luminescence, 16 h; max response: stronger effect = lower value
Outline: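 Cytotoxicity counter screen: intracellular ATP quantified by CellTiter-Glo luminescence in the same ARE-bla HepG2 plates, after 16 h compound exposure and a 2 h beta-lactamase substrate step.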

[8] = qHTS assay for cell viability of HEK293 cells (AID 743288); conditions: ATP luminescence (CellTiter-Glo), 18 h; max response: stronger effect = lower value; further: on the % scale 0 is the no-effect control and ±100 the full control effect; nearly all actives have a fitted effect of over 50% in size
Outline: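 Quantitative high-throughput screen: compounds were pinned onto parental HEK293 cells (2,000 per well) after a minimum 5 h settling at 37 C, incubated 18 h at 37 C, and intracellular ATP measured by luciferase luminescence.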

[9] = qHTS assay for cell viability of the p53RE-bla HCT-116 cell line (AID 743292); further: on the % scale 0 is the no-effect control and ±100 the full control effect; nearly all actives have a fitted effect of over 55% in size
Outline: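 Luminescent ATP quantitation (CellTiter-Glo) served as the viability read-out; reagent was added after 16 h compound exposure at 37 C and read after 30 min at room temperature. Cells: p53RE-bla HCT-116, 4,000 per well.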

[10] = molecular target: Nuclear receptor subfamily 1 group I member 2 (Rattus norvegicus) (UniProt Q9R1A7); assay: qHTS assay for small molecule activators of the rat pregnane X receptor (rPXR) signaling pathway (AID 651751; call rule not given here; further: 0% is about no effect); conditions: rPXR reporter cells, luciferase (One-Glo), 24 h
Nuclear receptor subfamily 1 group I member 2 (Rattus norvegicus), sequence (Q9R1A7 whole entry, looked up): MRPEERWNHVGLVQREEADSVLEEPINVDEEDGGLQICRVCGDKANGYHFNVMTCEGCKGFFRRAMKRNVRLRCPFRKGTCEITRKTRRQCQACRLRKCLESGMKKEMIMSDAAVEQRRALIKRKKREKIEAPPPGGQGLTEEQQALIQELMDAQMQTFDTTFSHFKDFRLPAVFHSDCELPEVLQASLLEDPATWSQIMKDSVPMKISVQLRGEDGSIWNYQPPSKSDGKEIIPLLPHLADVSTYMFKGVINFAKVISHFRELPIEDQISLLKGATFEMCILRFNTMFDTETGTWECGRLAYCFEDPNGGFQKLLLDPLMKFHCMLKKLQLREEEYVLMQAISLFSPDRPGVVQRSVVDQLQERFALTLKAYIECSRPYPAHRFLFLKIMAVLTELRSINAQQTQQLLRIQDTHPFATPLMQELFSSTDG

[11] = molecular target: Glucocorticoid receptor (Homo sapiens) (UniProt P04150); assay: qHTS assay for small molecule antagonists of glucocorticoid receptor signaling (AID 588533; active means well fitted inhibition curve with a large enough effect in the signal ratio, with a control signal flat, not every such curve was filed as active; the % refers to the signal ratio;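 further: cells stimulated with 2 nM dexamethasone as agonist; on the % scale 0 is the no-effect control and ±100 the full control effect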)
Outline: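 Antagonist-mode qHTS: compound titrations added to GRE-bla HeLa cells, then dexamethasone 2 nM final; 18 h, 37 C. CCF4 FRET fluorescence normalized to dexamethasone and DMSO; IC50 from Hill fit.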

[12] = qHTS assay for small molecule antagonists of peroxisome proliferator-activated receptor delta signaling (AID 588535); conditions: HEK293T PPARd-UAS-bla, beta-lactamase FRET ratio, 18 h; 460 nm channel;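 further: cells co-treated with a PPAR-delta agonist as stimulator during compound exposure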
Outline: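 Titrations were run on PPAR-delta-UAS-bla HEK293T cells in charcoal/dextran-stripped serum, incubated 18 h at 37 C. CCF4 fluorescence (460/530 nm) after 2 h RT; Hill equation yields IC50 and maximal response.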

[13] = molecular target: Vitamin D3 receptor (Homo sapiens) (UniProt P11473); assay: qHTS assay for small molecule antagonists of vitamin D receptor signaling (AID 588541; calls by dose curve;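 further: receptor activated by calcitriol during compound treatment; series mostly up to about 77 µM; on the % scale 0 is the no-effect control and ±100 the full control effect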)
Vitamin D3 receptor (Homo sapiens), sequence (P11473 whole entry, looked up): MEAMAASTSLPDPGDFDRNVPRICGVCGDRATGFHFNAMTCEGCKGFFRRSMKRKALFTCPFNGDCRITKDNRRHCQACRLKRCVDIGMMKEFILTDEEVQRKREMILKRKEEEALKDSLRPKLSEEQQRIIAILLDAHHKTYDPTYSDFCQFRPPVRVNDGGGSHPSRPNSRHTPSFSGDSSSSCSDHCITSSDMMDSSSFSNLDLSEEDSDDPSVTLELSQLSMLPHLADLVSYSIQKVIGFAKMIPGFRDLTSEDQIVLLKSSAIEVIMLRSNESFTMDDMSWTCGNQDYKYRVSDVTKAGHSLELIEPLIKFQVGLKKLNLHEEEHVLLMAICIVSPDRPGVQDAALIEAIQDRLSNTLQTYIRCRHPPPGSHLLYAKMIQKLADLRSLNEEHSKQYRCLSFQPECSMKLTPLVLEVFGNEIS
Outline: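 Antagonist-mode beta-lactamase reporter assay: HEK293T VDR-UAS-bla cells were exposed to titrated compound alongside 1-alpha,25-dihydroxyvitamin D3 at 3 nM final for 16 h. Values were normalized to the 50 nM agonist control and DMSO basal, with IC50 and efficacy from Hill equation fits.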

[14] = molecular target: Vitamin D3 receptor (Homo sapiens) (UniProt P11473); assay: qHTS assay for small molecule agonists of vitamin D receptor signaling (AID 588543; calls by dose curve;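 further: 0% = DMSO basal and 100% = reference agonist control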)
Outline: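 qHTS in agonist mode: compound titrations stimulate a VDR-driven β-lactamase reporter in HEK293T cells over 16 h at 37 °C. Response normalized to 50 nM 1α,25-dihydroxyvitamin D3 = 100%, DMSO = 0%; Hill fitting gives EC50 and maximal response.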

[15] = qHTS assay for small molecule activators of the p53 signaling pathway (AID 651743; active means well fitted activation curve with a large enough effect in the signal ratio, not every such curve was filed as active; the % refers to the signal ratio; further: series mostly up to about 92 µM; % of control where 0% means no effect); conditions: HCT-116 p53RE-bla, beta-lactamase FRET ratio, 16 h; activation: stronger effect = higher value
Outline: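 After 16 hours compound treatment at 37 C, HCT-116 cells stably expressing p53RE-driven beta-lactamase were loaded with LiveBLAzer B/G FRET substrate for 2 hours at room temperature. Fluorescence intensity served as the p53 activation read-out.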

[16] = qHTS assay for small molecule agonists of the antioxidant response element (ARE) signaling pathway measured by Nrf2-dependant transcriptional activity (AID 720636; active means well fitted curve in the direction sought with a large enough effect in the repeat runs; an effect the other way counts as inactive or inconclusive;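 further: HepG2 cells with an ARE-driven luciferase reporter; % of control where 0% means no effect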)
Outline: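 HepG2 ARE-luc reporter line, 1% dialyzed FBS; 6 hr attachment at 37 C, compound pinned in, 16 hr at 37 C/5% CO2; ONE-Glo, 30 min RT, luminescence read.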

[17] = molecular target: Peroxisome proliferator-activated receptor delta (Homo sapiens) (UniProt Q03181); assay: qHTS assay for small molecule agonists of peroxisome proliferator-activated receptor delta signaling (AID 588534; calls by dose curve;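 further: 0% = DMSO basal wells and 100% = positive control agonist at 10 µM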)
Peroxisome proliferator-activated receptor delta (Homo sapiens), sequence (Q03181 whole entry, looked up): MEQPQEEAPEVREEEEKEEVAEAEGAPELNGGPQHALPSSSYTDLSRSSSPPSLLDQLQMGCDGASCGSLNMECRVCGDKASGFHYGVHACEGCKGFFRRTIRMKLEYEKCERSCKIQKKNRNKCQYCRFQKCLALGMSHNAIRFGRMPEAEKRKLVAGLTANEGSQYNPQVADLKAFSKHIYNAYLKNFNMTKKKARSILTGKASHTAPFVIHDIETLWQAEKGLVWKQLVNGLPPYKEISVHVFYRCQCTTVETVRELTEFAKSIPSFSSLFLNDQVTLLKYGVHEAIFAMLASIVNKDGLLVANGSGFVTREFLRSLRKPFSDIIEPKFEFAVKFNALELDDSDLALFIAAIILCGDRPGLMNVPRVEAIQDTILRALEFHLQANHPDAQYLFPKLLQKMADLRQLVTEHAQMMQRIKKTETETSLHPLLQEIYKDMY
Outline: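 Agonist-mode qHTS; reporter cells, 5 hrs 37 C pre-incubation; compound titration, 18 hrs 37 C; CCF4 dye, 2 hrs RT; fluorescence read. EC50/efficacy via Hill fit.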

[18] = molecular target: Retinoic acid receptor RXR-alpha (Homo sapiens) (UniProt P19793); assay: qHTS assay for small molecule agonists of retinoid X receptor alpha signaling (AID 588544; calls by dose curve; further: potency means the concentration at half of the fitted maximal effect;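 on activation: 0% = DMSO basal wells and 100% = reference agonist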)
Retinoic acid receptor RXR-alpha (Homo sapiens), sequence (P19793 whole entry, looked up): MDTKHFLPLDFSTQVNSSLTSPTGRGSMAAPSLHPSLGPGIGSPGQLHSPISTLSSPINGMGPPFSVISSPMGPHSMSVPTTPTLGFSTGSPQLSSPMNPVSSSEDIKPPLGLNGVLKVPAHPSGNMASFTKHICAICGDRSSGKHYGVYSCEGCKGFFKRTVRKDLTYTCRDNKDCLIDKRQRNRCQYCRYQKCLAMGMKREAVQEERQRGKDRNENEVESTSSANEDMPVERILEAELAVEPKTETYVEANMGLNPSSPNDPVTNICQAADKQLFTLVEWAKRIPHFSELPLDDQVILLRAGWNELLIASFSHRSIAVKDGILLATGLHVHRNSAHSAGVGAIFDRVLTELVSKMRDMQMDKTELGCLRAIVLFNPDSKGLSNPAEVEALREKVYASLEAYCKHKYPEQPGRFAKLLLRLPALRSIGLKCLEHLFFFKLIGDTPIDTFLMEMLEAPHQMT

[19] = qHTS assay for small molecule antagonists of retinoid X receptor alpha signaling (AID 588546; active means well fitted inhibition curve with a large enough effect in the signal ratio, with a control signal flat, not every such curve was filed as active; the % refers to the signal ratio;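 further: cells stimulated with 9-cis-retinoic acid as agonist; on the % scale 0 is the no-effect control and ±100 the full control effect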); conditions: HEK293T RXRa-UAS-bla, beta-lactamase ratio, antagonist mode; measured here: W530 green channel, cytotoxicity proxy
Outline: (§1)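 Beta-lactamase reporter inhibition, read as CCF4 fluorescence ratio (ex 405, em 460/530 nm) after 2 h at RT. HEK293T UAS-bla cells, 2500/well, were stimulated with 9-cis-RA at 500 or 100 nM final alongside test compound for 18 h at 37 C.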

[20] = molecular target: Retinoic acid receptor RXR-alpha (Homo sapiens) (UniProt P19793); assay: as above; conditions: HEK293T RXRa-UAS-bla, beta-lactamase ratio, antagonist mode
Outline: as §1

CC1=C(C(=O)Nc2ccccc2)S(=O)(=O)CCO1
active: Potency [3] 39.8 µM
inactive: activation [1] -17.4% | Potency [2] | activation [4] -0.594% | activation [5] -2.25% | max response [6] -2.04% | max response [7] -1.32% | max response [8] -49.4% | Potency [9] | max response [10] -5.83%

CC(C)(C)C(O)C(Oc1ccc(-c2ccccc2)cc1)n1cncn1 (stereo not drawn)
-42.4%: max response [12]
inactive: Potency [11] | Potency [13] | outcome [14] | Potency [2] | activity change % (negative = inhibition) [3] -13.8% | activation [15] 6.28% | activation [5] 0.741% | max response [6] 1.37% | Potency [16] | max response [7] -1.48% | max response [8] -21.2%

C#CCN1C(=O)COc2cc(F)c(N3C(=O)C4=C(CCCC4)C3=O)cc21
5.82%: max response [19]
inactive: Potency [11] | outcome [17] | Potency [13] | outcome [14] | Potency [18] | Potency [2] | max response [20] -8.58% | activity change % (negative = inhibition) [3] -4.79% | activation [4] -1.45% | activation [5] 0.764% | max response [6] -2.95% | Potency [16] | max response [7] -24.6% | max response [8] -11.7% | Potency [9] | max response [10] 6.57%

COc1cc(OC)nc(NC(=O)NS(=O)(=O)c2ncccc2OCC(F)(F)F)n1
inactive: activation [1] 3.36% | Potency [11] | outcome [17] | Potency [13] | outcome [14] | Potency [18] | max response [20] -28.8% | activation [15] -0.487% | activation [4] -0.186% | activation [5] 1.59% | max response [6] -0.694% | Potency [16] | max response [7] -8.5% | max response [8] -8.98% | Potency [9] | max response [10] -1.56%
-1.53%: max response [19]
-5.67%: max response [12]

CCOP(=O)(OCC)OC(Cl)C(Cl)(Cl)Cl (stereo not drawn)
-13.7%: max response [19]
51.3%: max response [12]
inactive: activation [1] -1.92% | Potency [11] | outcome [17] | outcome [14] | Potency [18] | Potency [2] | max response [20] -17.2% | activity change % (negative = inhibition) [3] -2.35% | activation [4] 1.4% | activation [5] 2.83% | max response [6] -2.65% | Potency [16] | max response [7] -17.4% | max response [8] -7.64% | max response [10] 2.92%

CCCCCCCCCCCCCCC(Br)C(=O)O (stereo not drawn)
6.53%: max response [19]
active: Potency [18] 31.6 µM | Potency [6] 14.1 µM
inactive: activation [1] -1.04% | Potency [11] | Potency [13] | max response [20] -14.5% | activation [4] 5.98% | activation [5] -0.608% | max response [7] 1.85% | max response [8] 3.54% | max response [10] -4.78%

O=C(O)C1(O)c2ccccc2-c2ccc(Cl)cc21 (stereo not drawn)
inactive: activation [1] -12.8% | Potency [11] | Potency [13] | outcome [14] | Potency [2] | activity change % (negative = inhibition) [3] -1.32% | activation [15] 13.8% | activation [4] 3.02% | activation [5] 9.46% | max response [6] 13.5% | max response [7] -16.8% | max response [8] -18.3% | Potency [9]

CCCCOCN(C(=O)CCl)c1c(CC)cccc1CC
inactive: activation [1] -1.18% | outcome [17] | outcome [14] | Potency [2] | activity change % (negative = inhibition) [3] -14.9% | activation [15] -3.79% | activation [4] -3.81% | activation [5] -2.46% | max response [6] 0.0844% | max response [7] -23.8% | max response [8] -23.1% | Potency [9] | max response [10] 3.67%

CCOP(=O)(OCC)SCS(=O)(=O)C(C)(C)C
-7.9%: max response [12]
-4.31%: max response [19]
inactive: activation [1] -1.34% | Potency [11] | outcome [17] | Potency [13] | outcome [14] | Potency [18] | Potency [2] | max response [20] 2.18% | activity change % (negative = inhibition) [3] -16.4% | activation [15] 2.21% | activation [4] -0.0868% | activation [5] 2.25% | max response [6] -3.37% | Potency [16] | max response [7] 1.67% | max response [8] -4.67% | Potency [9] | max response [10] 5.96%

CCC(C)(NC(=O)c1cc(Cl)c(C)c(Cl)c1)C(=O)CCl (stereo not drawn)
31.6%: max response [12]
inactive: activation [1] -7.44% | Potency [11] | outcome [17] | Potency [2] | activation [15] 14.9% | activation [4] -0.168% | max response [6] 0.829% | max response [7] 0.353% | max response [8] -19.8% | Potency [9] | max response [10] 1.32%

CC(C)C1(C)N=C(c2nc3ccccc3cc2C(=O)O)NC1=O (stereo not drawn)
inactive: Potency [11] | outcome [17] | Potency [13] | outcome [14] | Potency [18] | Potency [2] | max response [20] 4.25% | activity change % (negative = inhibition) [3] 9.94% | activation [15] 1.69% | activation [4] -0.622% | activation [5] -0.47% | max response [6] 0.197% | Potency [16] | max response [7] -2.59% | max response [8] -6.66% | Potency [9] | max response [10] -1.98%
6.33%: max response [19]

COC[C@H](C)N(C(=O)CCl)c1c(C)csc1C
-36.8%: max response [12]
inactive: activation [1] -4.92% | Potency [11] | Potency [13] | outcome [14] | Potency [2] | max response [20] -19.4% | activity change % (negative = inhibition) [3] -22.8% | activation [15] -5.41% | activation [4] -0.69% | activation [5] -2.7% | max response [6] -0.842% | max response [8] -14.5% | Potency [9] | max response [10] 0.618%
-0.446%: max response [19]
